This is one part of the list. Values without a mark were called inactive. Calls of active or inactive are those of the source. Cut-off read from the data, not from the text of the source: active = IC50 below about 9 µM; inactive = the rest.

This test can be described thus: binders of control antibody PGV04, dose response, counter-screen for PG9 antibody binder project, biochemical, TR-FRET, distinct HIV envelope site (AID 651937). Particulars: TR-FRET binding to control antibody PGV04.
As for `CC1(C)Cc2ccccc2-c2[nH]c(=S)[nH]c(=O)c21`, the IC50 is 38.1 µM.

Consider `S=c1[nH]c2ccccc2c2ccccc12`, for which the IC50 was 36.4 µM.

Turning to `COC(=O)C1=C(C)N(Cc2ccccc2C(F)(F)F)C(=NCc2ccc(OC)cc2)NC1c1cccc(C(F)(F)F)c1` (configuration not stated), the IC50 is more than 67 µM.

As for `O=C(Nc1nnc(-c2ccccc2F)s1)c1ccccc1F`, the IC50 was 14.3 µM.

On to `Cc1cccc(Nc2nc3c(S(=O)(=O)c4ccccc4)nnn3c3ccccc23)c1C`, for which the half-inhibitory concentration (IC50) is 2.86 µM (active).

On to `O=C(Oc1ccccc1)Oc1ccc2c(c1)oc(=O)c1ccccc12`, for which the 50% inhibitory concentration (IC50) is 2.5 µM (active).

As to `COc1ccc(-c2c(C)nn3c(N4CCC(C(=O)N5CCCCC5)CC4)cc(C)nc23)cc1OC`, the IC50 is 56.5 µM.

The values above are taken from PubChem BioAssay AID651937 (The Scripps Research Institute Molecular Screening Center, 2012).
